Screening data from PubChem BioAssay.
ELG1 DNA repair: blocks ELG1-dependent DNA repair in HEK293T cells | HEK293T ELG1-luciferase reporter, luminescence, 16 h; DNA damage induced by 5-fluorouridine | Potency, µM (top dose mostly 46.1 µM), for the others: at the top dose activity change, negative = inhibition, most hits filed as inhibitors | 330,000 compounds, 2.3% hits | AID 504467; further: on the % scale 0 is the no-effect control and ±100 the full control effect; nearly all actives have a fitted effect of over 55% in size
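DMSO vehicle served as the neutral condition. Each well held 2,000 cells given 5-fluorouridine plus compound; after 16 hr at 37 °C/5% CO2, ONE-Glo was added and luciferase measured 30 min later.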
KB-3-1 tox: kills parental KB-3-1 adenocarcinoma cells; KB-3-1 viability, CellTiter-Glo ATP luminescence, 72 h; Potency, µM (doses to about 46.1 µM), hits mostly cytotoxic; 400,000 compounds, 1.4% hits; further: on the % scale 0 is the no-effect control and ±100 the full control effect; nearly all actives have a fitted effect of over 60% in size
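Using CellTiter-Glo luminescence, growth of non-resistant KB-3-1 adenocarcinoma cells is assessed 72 h after pin-tool compound addition at 37 °C. Normalized responses across the concentration series yield fitted curves.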
MCF10A rereplic: inducers of DNA re-replication in MCF 10A breast cells; MCF 10A DNA re-replication, Hoechst nuclear intensity, 48 h; Potency, µM (series often up to 46.1 µM), for the others: top-dose activity, positive = re-replication, usual class: activators; 350,000 compounds, 2.9% hits; AID 624296; further: % of control where 0% means no effect; nearly all actives have a fitted effect of over 50% in size
SW480 rereplic: inducers of DNA re-replication in SW480 colon cancer cells. SW480 DNA re-replication, Hoechst DNA content imaging, 48 h. Potency, µM (top dose mostly 46.1 µM), for the others: at the highest dose re-replication activation, most hits filed as activators. 340,000 compounds, 1.8% hits. AID 624297; further: % of control where 0% means no effect; nearly all actives have a fitted effect of over 55% in size
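Quantitative HTS format with DMSO vehicle controls; 48 hr drug incubation at 37 C, then 40 min Hoechst staining and scanning imager measurement at 405 nm excitation.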
KB-V1 cytotox: KB-V1 MDR subline cytotoxicity. KB-V1 MDR cells viability, CellTiter-Glo, 72 h. Potency, µM (highest dose often 46.1 µM), most hits filed as cytotoxic. 400,000 compounds, 3.4% hits. AID 1347076; further: on the % scale 0 is the no-effect control and ±100 the full control effect; nearly all actives have a fitted effect of over 60% in size
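Cytotoxicity toward P-gp-expressing KB-V1 cells was determined as loss of CellTiter-Glo luminescence after 72 h at 37 degrees C. Compounds were tested in quantitative HTS format across a concentration range, with curves fitted to normalized data.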
The depositor's hits bear a star; i = inactive; ? = inconclusive; . = no result given. An excerpt weighted towards active compounds, which were near 8.1% of everything screened. The call rests on the fitted dose curve; in most records, active means well fitted curve in the direction sought with a large enough effect; inconclusive means small, poorly fitted or top-dose-only effect, or another doubt; inactive means no such curve, though single readings can be large; an effect the other way counts as inactive or inconclusive. Potency means the concentration at half of the fitted maximal effect.

SMILES | ELG1 DNA repair | KB-3-1 tox | MCF10A rereplic | SW480 rereplic | KB-V1 cytotox
CN(C)S(=O)(=O)N1CCC(Oc2cccc(C(=O)NCCC3=CCCCC3)c2)CC1 | 13µM* | ? | 3% | 3% | ?
S=C(NCc1ccco1)Nc1ccc(Cl)cc1 | ? | i | 0% | 5% | i
CN(CCc1ccccc1)C(=O)c1cccc(NC(=O)Cc2cccc([N+](=O)[O-])c2)c1 | 23µM* | i | 6% | -3% | i
O=C(Nc1ccc2c(c1)OCCO2)N1CCN(c2ccc(F)cc2)CC1 | ? | ? | 10% | 2% | 21µM*
COc1ccc(OCc2cc(C(=O)NC3Cc4ccccc4C3)no2)c(Cl)c1 | -6% | 4.6µM* | ? | ? | ?
CCOc1cccc(C(=O)Nc2ccc(N3CCCC3)cc2)c1 | ? | ? | 6% | ? | i
O=C(CCCc1nc(-c2ccc(Cl)cc2)no1)NCC1CCCO1 (stereo not drawn) | -19% | 10µM* | 16% | -17% | 13µM*
Cc1ccc(S(=O)(=O)Nc2ccc(-c3cn4ccc(C)cc4n3)cc2)cc1 | -29% | i | 21µM* | 0.73µM* | i
Cc1c(CN(C)C)c2c(n1C)C(=O)c1ccc(Br)cc1-2 | -28% | i | 27% | ? | i
COc1cccc(OC)c1C(=O)N1CCN(Cc2ccc3c(c2)OCO3)CC1 | -12% | i | -2% | -6% | i
COc1cc(-c2csc(N3CCOCC3)n2)cc(OC)c1OC | -9% | i | -4% | -2% | i
Cc1cc(/C=C/c2c(C)cnc3ccccc23)ccc1N(C)C | . | ? | . | . | 16µM*
CCc1cccc(OCC(=O)Nc2cc(Cl)ccc2-n2cncn2)c1 | -24% | i | ? | 4.6µM* | i
NS(=O)(=O)c1ccc(CNC(=O)c2ccc(Cl)c(S(=O)(=O)NCc3ccccc3)c2)cc1 | -5% | i | 6% | 0% | i
O=C(N/N=C/c1sc(N2CCCCC2)nc1-c1cccs1)C1CC1 | ? | i | ? | ? | i
CCOCCn1c(CN2CCN(C)CC2)nc2c1c(=O)n(C)c(=O)n2C | 8% | i | 1% | 3% | i
O=C(N/N=C/c1ccccc1F)c1cc2c(ccc3ccccc32)o1 | 4% | i | -10% | 15% | i
O=C1c2ccccc2-c2c1cccc2C(=O)N1CCCCCC1 | -3% | ? | -2% | 23µM* | i
C=CCn1c(NS(=O)(=O)c2ccccc2)c(S(=O)(=O)c2ccc(C)cc2)c2nc3ccccc3nc21 | ? | ? | 15µM* | ? | 13µM*
COc1ccc2[nH]c3nc(SCc4nnc(-c5ccccc5)o4)nnc3c2c1 | 16µM* | i | 4% | 18% | i
CCc1ccccc1NC(=S)/N=C(\N)Nc1nc(C)c2cc(C)ccc2n1 | 21µM* | ? | ? | 21µM* | 6.5µM*
Cc1ccc(S(=O)(=O)Nc2ccc3c4c(cccc24)CC3)c(C)c1 | . | ? | ? | ? | 21µM*
CN1CCN(c2ccc(S(=O)(=O)N3CCCCC3)cc2NC(=O)c2ccc3ccccc3c2)CC1 | ? | ? | 23µM* | ? | 10µM*
COc1ccc(CCn2c(=N)c(C(=O)NCc3ccco3)cc3c(=O)n4ccccc4nc32)cc1OC | . | i | 5% | -1% | i
COc1ccc(CCNCC(O)Cn2c3ccccc3c3ccccc32)cc1OC (stereo not drawn) | -21% | ? | 9.2µM* | -2% | ?
SMILES | ELG1 DNA repair | KB-3-1 tox | MCF10A rereplic | SW480 rereplic | KB-V1 cytotox
Cc1ccc(N2C(=O)C3C4C=CC(CNC(=S)N5CCN(c6ccccc6)CC5)(O4)C3C2=O)cc1 (stereo not drawn) | 5% | i | ? | 81% | i
CCN(C(=O)Cn1c(C(=O)OC)cc2sc(Cl)cc21)c1cccc(C)c1 | . | i | . | . | i
CCN(CC)S(=O)(=O)c1ccc(C(=O)Nc2cc3oc4ccccc4c3cc2OC)cc1 | ? | i | 25% | -4% | i
O=C(NCc1ccccc1Cl)C1CCN(S(=O)(=O)N2CCCCC2)CC1 | 14% | i | -4% | 1% | i
Cc1ccc2nc(SCC(=O)N3CCCc4ccccc43)nc(=O)n2c1 | . | i | -2% | -8% | 18µM*
O=C(Cn1cc2c(n1)CCCCC2)NCCCN1CCOCC1 | 5% | i | -5% | 0% | i
CC(C)C(=O)N1CCCC1(C)C(=O)Nc1ccc(-n2cccc2)cc1 (stereo not drawn) | . | i | . | . | i
Cc1cccc(N2CCN(C(=O)N3CCCCC3)CC2)c1C | 0% | i | ? | -2% | ?
COc1ccc(C(=O)NCCN2C(=O)S/C(=C\c3cccnc3)C2=O)c(OC)c1OC | ? | i | 23% | 1% | 15µM*
CC(=O)c1cccc(NC(=O)Nc2cnn(Cc3ccc(Cl)cc3Cl)c2)c1 | 26µM* | ? | ? | -2% | 18µM*
O=C(c1cc2ccccc2o1)N1CCN(S(=O)(=O)c2cccs2)CC1 | ? | i | 17% | -1% | i
CNc1nc2ccccc2n1/N=C/c1cccc(OC)c1OC | ? | i | 17% | -13% | 8.2µM*
O=C(CN1CCN(Cc2ccc(Cl)cc2)CC1)N/N=C/C=C/c1ccccc1[N+](=O)[O-] | -27% | 21µM* | ? | 18% | i
Cc1ccc(NC(=O)c2ccc(NCCN)c([N+](=O)[O-])c2)cc1 | ? | ? | 5% | ? | i
Cc1ccccc1N=C1SCC(=O)N1Cc1ccccc1 | 5% | i | 18% | -7% | ?
Cc1ccc(OCCN2C(=O)c3ccccc3C2=O)cc1 | ? | i | 5% | 1% | i
COc1ccc(-c2nnc3ccc(SC(C(C)=O)C(C)=O)nn23)cc1OC | ? | i | ? | 26% | i
